# Rows were chosen to be rich in hits. Some 1.6% of all compounds tested hit in one or more screens of this group.
# VLA-4 inh = inhibition in a human VLA-4 binding assay; P13612; VLA-4 expressing cells, ligand binding flow cytometry; inhibition, % (about 7 µM as worked out from the volumes in the protocol); 330,000 compounds, 0.2% hits; in the data active = inhibition above about 50%
# ATG4B inhibitor = ATG4B (human) cysteine protease inhibition; ATG4B cleavage of LC3-PLA2, NBD-HPC fluorescence, 1 h; AID 504462; Q9Y4P1; 340,000 compounds, 0.51% hits; inhibition, % at 8.33 µM; in the data active = inhibition above about 40%
# Target sequence (Q9Y4P1 whole entry, looked up): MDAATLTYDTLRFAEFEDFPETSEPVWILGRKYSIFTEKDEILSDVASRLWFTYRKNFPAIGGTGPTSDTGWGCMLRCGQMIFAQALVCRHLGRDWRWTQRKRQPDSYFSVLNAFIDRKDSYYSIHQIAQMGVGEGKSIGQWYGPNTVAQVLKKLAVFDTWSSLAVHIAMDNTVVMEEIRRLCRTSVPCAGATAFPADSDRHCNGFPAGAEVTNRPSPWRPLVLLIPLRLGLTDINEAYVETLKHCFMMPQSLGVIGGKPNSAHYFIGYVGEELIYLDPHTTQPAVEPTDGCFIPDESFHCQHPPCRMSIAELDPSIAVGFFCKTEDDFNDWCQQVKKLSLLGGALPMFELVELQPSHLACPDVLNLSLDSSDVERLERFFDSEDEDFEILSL
# NRP1-CendR mod = alters CendR peptide binding to human NRP-1; 360,000 compounds, 0.85% hits; inhibition, % at 25 µM; O14786; AID 602438; FAM-RPARPAR peptide binding to NRP-1, fluorescence polarization;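 active = inhibition or corrected inhibition above about 18%, plus a signal ratio from 0.5 to 1.5, limit read from the data, passing the limit was not always enough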
# PKA-R1A act = activators of PKA-R1A complex | P00514+P68181 | activation, % at 11.4 µM | PKA-R1A dissociation, Cy5-IP20 fluorescence polarization; scaled: DMSO 0%, 113 µM cGMP 100% | 340,000 compounds, 0.083% hits;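 active = percent activation above the mean of all tested compounds plus 3 SD, cut at about 19% in these data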;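 note: higher means more PKAc released from R1A so a rise in polarization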
# PKA-R2B activ = activators of human PKA-R2B complex; AID 504700; 340,000 compounds, 0.079% hits; P22694+P31323; PKA-R2B holoenzyme dissociation, Cy5-IP20 fluorescence polarization; R2B truncated from residue 108, S112A mutant; 0% DMSO only, 100% 113 µM cGMP; activation, % at 11.4 µM;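 active = activation above a cutoff set at the mean over all compounds plus 3 SD, cut at about 18% in these data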;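 note: higher means more holoenzyme dissociation and a rise in polarization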
# * marks the source's active call; other numbers are inactive results; . = no result shown.
SMILES,VLA-4 inh,ATG4B inhibitor,NRP1-CendR mod,PKA-R1A act,PKA-R2B activ
COC(=O)CCCC1=CC2=C(c3ccccc3)C(=O)C(C)(OC(=O)C3CCCC3)C(=O)C2=CN1CC1CC1 (stereo not drawn),-10,3,6,-6,7
CC(C)(C)c1cc[n+](-c2[nH]c(=O)sc2/C=N/NC(=O)c2ccccc2[O-])cc1,3,3,27*,16,3
NC(=O)C1CC(=O)N(c2ccc(OCC(=O)N3CCCC3)cc2)C1 (stereo not drawn),.,3,28*,-3,-4
CC1Cc2cc(/C=C3/SC(=S)NC3=O)ccc2O1 (stereo not drawn),4,-10,-24,-8,-7
Cc1ccc(SCC(=O)Nc2ccc3c(c2)C(=O)N(C)C3=O)cc1,6,-9,3,1,0
COc1ccccc1-c1nnc(SCC(=O)Nc2ccc3[nH]c(=O)[nH]c3c2)n1N,17,7,-7,-13,-9
COc1ccc(NC(=O)[C@@H]2CC=C[C@@H]3CCN(C4CCCCC4)C(=O)[C@@H]32)cc1,30,6,4,4,-10
CC(=O)Cn1c(=O)oc2ccccc21,-8,-2,-35,0,3
CN1CCN(c2nc(-c3cc4ccccc4o3)cs2)CC1,33,-4,0,0,1
Nc1ccc2c(O)cc(S(=O)(=O)O)cc2c1,.,1,28*,2,-3
C=CCNC(=O)c1onc(CSc2ccc(F)c(F)c2)c1C(=O)NCC=C,5,1,25*,5,-8
COCC1CCN(Cc2nc(Cc3ccccc3Cl)no2)CC1,32,-15,21*,-6,-7
COc1cccc2cc(C(C)N(CCCN3CCOCC3)C(=S)Nc3cccc(C)c3)oc12 (stereo not drawn),-9,-9,39*,-17,-7
O=[N+]([O-])c1ccc(C[n+]2cccc3c4ccccc4ccc32)cc1,-18,-8,-6,7,0
COc1ccc(C)cc1S(=O)(=O)Nc1cc2c3c(c1)C(C)C(=O)N3CCC2 (stereo not drawn),14,-7,23*,13,-9
Cc1ccc(/C=C2\SC(=S)N(/N=C/c3cc([N+](=O)[O-])ccc3O)C2=O)o1,-7,47*,-102,-4,-7
COc1cccc(C2CC(c3ccccc3Cl)n3nnnc3N2)c1 (stereo not drawn),14,-10,1,-18,3
O=C1CCCN1CCCNC(=S)Nc1ccc(Cl)cc1Cl,-9,-13,40*,-7,-8
C=C1CCN([C@@H](Cc2ccccc2)C(=O)O)S(=O)(=O)c2ccccc21,29,3,13,-7,-8
CC1(C(=O)NS(=O)(=O)c2ccccc2Cl)CCN1C(=O)CC1CC1 (stereo not drawn),.,.,28*,.,.
c1ccc(CSc2nnc(-c3ccco3)n2Cc2ccco2)cc1,-7,11,-31,-12,4
COC(C/C=C\[C@H](O)COCc1ccccc1)OC,.,5,25*,2,-16
O=C(CCc1ccccc1)NC1(Cc2ccccc2)CCN(CCc2cccs2)C1=O (stereo not drawn),2,-15,19*,-4,-3
Cc1ccc2c(c1)C(c1ccncc1)=NNC(c1ccccc1)=N2,-4,3,-4,3,-6
COC(=O)c1cc(Cl)ccc1NCC(N)c1ccccc1 (stereo not drawn),.,.,4,.,.
SMILES,VLA-4 inh,ATG4B inhibitor,NRP1-CendR mod,PKA-R1A act,PKA-R2B activ
O=C1c2cc([N+](=O)[O-])cc3cc([N+](=O)[O-])cc(c23)C(=O)N1c1ccccn1,-63,12,28*,-1,-3
CC(Sc1nnnn1C1CC1)C(=O)N1c2ccccc2NC(=O)C1(C)C (stereo not drawn),-6,2,26*,2,-6
CCN(CC)C(=O)c1cccc(-c2csc(C(NC(C)=O)c3cccc(OC)c3)n2)c1 (stereo not drawn),.,.,22*,.,.
CCOC(=O)[C@H]1[C@H]2COc3ccccc3[C@@H]2N2C(=O)[C@@H](C)NC(=O)[C@@]12C,0,-7,28*,0,-7
CCOC(=O)CSc1nnc2c3ccccc3n(C)c2n1,-3,7,26*,8,-2
COc1cccc(NC(=O)C(OC(=O)c2cnc(C)cn2)c2ccccc2)c1 (stereo not drawn),8,-11,2,-12,-8
COc1cccc(CNC(=O)CCC2CCCN(C(=O)c3cccc(Cl)c3)C2)c1 (stereo not drawn),0,-2,-4,6,-7
COC(C/C=C/[C@H](O)[C@@H](C)OCc1ccccc1)OC,41,3,2,-12,17
COCCNC(=O)C1CC(c2ccc(C(F)(F)F)cc2)=NO1 (stereo not drawn),-7,3,28*,-1,5
Cc1nn(-c2ccccc2)c(N2CCCC2)c1/C=C1\N=C(c2ccccc2)OC1=O,5,1,76*,2,2
Cc1ccc(-c2noc(-c3ccccc3C(=O)N3CCOCC3)n2)cc1,2,-4,1,2,0
C=CCC1NS(=O)(=O)OCC1NC(=O)OCC(Cl)(Cl)Cl (stereo not drawn),-8,-11,18,-5,6
COc1cc(OC)c2ccc(=O)oc2c1C(CCN1CCCC1)c1ccc(N(C)C)cc1 (stereo not drawn),18,5,14,-6,0
O=C(NCc1ccc(Cl)cc1)c1n[nH]c([N+](=O)[O-])c1Cl,36,-11,-11,12,-17
Fc1ccc(-c2nc3ccc(Br)cn3c2Cc2ccsc2)cc1,.,.,-18,.,.
Cc1cc(C)c(C(N)=O)c(SCC(=O)c2cc(C)n(-c3cc(C)on3)c2C)n1,13,-12,2,0,5
S=C(Nc1ccc2nsnc2c1)NC1CCCCC1,12,5,23,-3,-13
CCc1nnc(SCC(=O)Nc2ccc3c(c2)OCO3)n1CC,15,4,28*,-13,2
CCOC(=O)[C@@H]1[C@H]2COc3ccccc3[C@@H]2N2C(=O)N(c3ccc(Cl)cc3)C(=O)[C@]12C,44,0,30*,4,4
C=C1CCN([C@H](C(=O)O)C(C)C)S(=O)(=O)c2ccccc21,28,-6,36*,5,-9
Cc1cccc(-n2ccc(=O)c(C(=O)Nc3ccc(S(=O)(=O)Nc4onc(C)c4C)cc3)n2)c1,28,-1,36*,-5,0
CCOc1ccc(NC(=O)CCCN2C(=O)C(c3ccccc3)Oc3cccnc32)cc1 (stereo not drawn),13,10,11,-8,3
COC(=O)Cc1ccc(OC2(C)CCN(Cc3ccccc3)C2)cc1 (stereo not drawn),.,.,1,.,.
CC(=O)c1nccs1,18,0,8,-5,-3
NC(=O)C1CCCN(C(=O)CCCNC(=O)c2ccc(Cl)cc2)C1 (stereo not drawn),9,-19,28*,-2,-3
CCCCn1nnnc1C(c1ccccc1)N1CCN(c2ncccc2C(F)(F)F)CC1 (stereo not drawn),.,.,-3,.,.
O=C(CC1NC(=O)NC1=O)Nc1ccccc1 (stereo not drawn),10,-4,27*,-5,-1
O=c1cc(-c2ccccc2)[nH]c2ccc(F)cc12,-5,-1,23*,5,5
CC1CCCCN1C(=O)C1CCCCN1S(=O)(=O)c1cccc([N+](=O)[O-])c1 (stereo not drawn),-2,3,-9,-12,-2

# High-throughput results from PubChem.
